# Measurements: PubChem BioAssay (EPA / NIEHS)
# Inconclusive results are not listed. The source made the active and inactive calls. Rule for the calls: active = hit-call score of the fitted dose curve at least 0.9, where 1 is the maximum; inconclusive = response in the unintended direction; inactive = score below 0.9.
# Read-out: Broad substrate specificity ATP-binding cassette transporter ABCG2 (Homo sapiens) (UniProt Q9UNQ0)
# Experiment: CLD_ABCG2_48hr: CellzDirect (CLD) Gene Expression Assay for ABC Transporter (ABCG2) at 48 hours (AID 2283704)
# Procedure, shortened: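 Primary human hepatocytes from two donors, dosed daily for 2 days, 0.2% DMSO vehicle, several concentrations. ABCG2 mRNA at 48 h by qNPA chemiluminescence, gain fitted versus DMSO; cytotoxicity flagged by morphology.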
# Chain of Broad substrate specificity ATP-binding cassette transporter ABCG2 (Homo sapiens) (Q9UNQ0 whole entry, looked up): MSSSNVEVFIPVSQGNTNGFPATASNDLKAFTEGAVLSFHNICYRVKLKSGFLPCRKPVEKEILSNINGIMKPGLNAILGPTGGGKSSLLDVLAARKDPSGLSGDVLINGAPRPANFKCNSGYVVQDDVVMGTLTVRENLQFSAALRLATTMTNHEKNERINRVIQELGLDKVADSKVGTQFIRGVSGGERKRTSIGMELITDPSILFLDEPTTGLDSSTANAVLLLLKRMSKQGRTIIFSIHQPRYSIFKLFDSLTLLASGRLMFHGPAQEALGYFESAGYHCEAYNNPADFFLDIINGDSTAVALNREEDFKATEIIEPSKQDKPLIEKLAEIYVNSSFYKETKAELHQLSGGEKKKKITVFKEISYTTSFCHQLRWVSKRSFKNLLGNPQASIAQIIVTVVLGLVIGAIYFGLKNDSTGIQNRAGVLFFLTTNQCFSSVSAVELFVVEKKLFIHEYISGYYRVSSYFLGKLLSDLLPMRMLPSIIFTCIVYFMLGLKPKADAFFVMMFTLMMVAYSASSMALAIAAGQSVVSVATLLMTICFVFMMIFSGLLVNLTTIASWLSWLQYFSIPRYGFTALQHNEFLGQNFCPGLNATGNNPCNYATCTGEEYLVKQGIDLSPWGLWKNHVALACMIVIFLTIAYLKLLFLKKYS
row,SMILES,outcome
1,C#CCOS(=O)OC1CCCCC1Oc1ccc(C(C)(C)C)cc1 (stereo not given),inactive
2,CS/C(C)=N/OC(=O)N(C)SN(C)C(=O)O/N=C(\C)SC,inactive
3,COC(=O)c1ccccc1C(=O)OC,inactive
4,Fc1ccc(Oc2ccnc3cc(Cl)cc(Cl)c23)cc1,inactive
5,CCNc1nc(Cl)nc(NCC)n1,inactive

# Read-out: xenobiotic metabolism (CYP1A1), CYP1A1 (gene 1543)
# Experiment: CLD_CYP1A1_48hr: CellzDirect (CLD) Gene Expression Assay for xenobiotic metabolism (CYP1A1) at 48 hours (AID 2283705)
# Procedure, shortened: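 Primary human hepatocytes from two donors dosed daily for two days at multiple concentrations, 0.2% DMSO vehicle; CYP1A1 mRNA induction at 48 h by qNPA chemiluminescence. Cytotoxicity noted by phase-contrast morphology.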
SMILES,AC50,outcome
CC1COC(Cn2cncn2)(c2ccc(Oc3ccc(Cl)cc3)cc2Cl)O1 (stereo not given),2 µM (active),
CON(C)C(=O)Nc1ccc(Cl)c(Cl)c1,3.68 µM (active),
COP(=S)(OC)Oc1nc(Cl)c(Cl)cc1Cl,,inactive
CCCCNC(=O)n1c(NC(=O)OC)nc2ccccc21,33.1 µM (active),
O=C(O)COc1nc(Cl)c(Cl)cc1Cl,,inactive
CC(C)C1(C)N=C(c2nc3ccccc3cc2C(=O)O)NC1=O (stereo not given),,inactive
COC(=O)N(OC)c1ccccc1COc1ccn(-c2ccc(Cl)cc2)n1,1.9 µM (active),
CNC(=S)S,,inactive
CCCN(CCC)c1c([N+](=O)[O-])cc(S(N)(=O)=O)cc1[N+](=O)[O-],28.9 µM (active),
CCCC1COC(Cn2cncn2)(c2ccc(Cl)cc2Cl)O1 (stereo not given),20 µM (active),
CCOc1cc(Oc2ccc(C(F)(F)F)cc2Cl)ccc1[N+](=O)[O-],1.01 µM (active),
C=CCC1=C(C)C(OC(=O)C2C(C=C(C)C)C2(C)C)CC1=O (stereo not given),,inactive
CC1=C(C(=O)Nc2ccccc2)SCCO1,36.1 µM (active),
Cc1ccc(-c2c(Cl)nc(C#N)n2S(=O)(=O)N(C)C)cc1,20 µM (active),
C=CC1(C)OC(=O)N(c2cc(Cl)cc(Cl)c2)C1=O (stereo not given),,inactive
CN(C)C(=S)SSC(=S)N(C)C,29.7 µM (active),
O=C(Nc1ccccc1)Nc1ccnc(Cl)c1,10.8 µM (active),
CCc1nn(C)c(C(=O)NCc2ccc(C(C)(C)C)cc2)c1Cl,8.98 µM (active),
C#CCOS(=O)OC1CCCCC1Oc1ccc(C(C)(C)C)cc1 (stereo not given),,inactive
CS/C(C)=N/OC(=O)N(C)SN(C)C(=O)O/N=C(\C)SC,,inactive
Fc1ccc(Oc2ccnc3cc(Cl)cc(Cl)c23)cc1,,inactive
CCNc1nc(Cl)nc(NCC)n1,3.92 µM (active),
CCOP(=S)(OCC)SCn1c(=O)oc2cc(Cl)ccc21,13.9 µM (active),

# Read-out: glucuronosyltransferase (UGT1A1), UGT1A1 (gene 54658)
# Experiment: CLD_UGT1A1_48hr: CellzDirect (CLD) Gene Expression Assay for glucuronosyltransferase (UGT1A1) at 48 hours (AID 2283709);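 note: actives increase expression relative to DMSO so potency refers to induction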
# Procedure, shortened: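 Human primary hepatocytes dosed daily for two days (0.2% DMSO vehicle), harvested at 48 h. UGT1A1 mRNA induction measured by quantitative nuclease protection assay with chemiluminescence; gain of signal versus DMSO; cytotoxicity flagged from morphology.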
SMILES,outcome,AC50
CC1COC(Cn2cncn2)(c2ccc(Oc3ccc(Cl)cc3)cc2Cl)O1 (stereo not given),inactive,
CON(C)C(=O)Nc1ccc(Cl)c(Cl)c1,inactive,
COP(=S)(OC)Oc1nc(Cl)c(Cl)cc1Cl,inactive,
CCCCNC(=O)n1c(NC(=O)OC)nc2ccccc21,inactive,
O=C(O)COc1nc(Cl)c(Cl)cc1Cl,inactive,
CC(C)C1(C)N=C(c2nc3ccccc3cc2C(=O)O)NC1=O (stereo not given),inactive,
CNC(=S)S,inactive,
Oc1ccccc1-c1ccccc1,inactive,
CCCN(CCC)c1c([N+](=O)[O-])cc(S(N)(=O)=O)cc1[N+](=O)[O-],inactive,
CCCC1COC(Cn2cncn2)(c2ccc(Cl)cc2Cl)O1 (stereo not given),inactive,
CCOc1cc(Oc2ccc(C(F)(F)F)cc2Cl)ccc1[N+](=O)[O-],,5.41 µM (active)
C=CCC1=C(C)C(OC(=O)C2C(C=C(C)C)C2(C)C)CC1=O (stereo not given),,11.1 µM (active)
CC1=C(C(=O)Nc2ccccc2)SCCO1,inactive,
CNC(=O)ON=CC(C)(C)SC,inactive,
C=CC1(C)OC(=O)N(c2cc(Cl)cc(Cl)c2)C1=O (stereo not given),inactive,
O=C(Nc1ccccc1)Nc1ccnc(Cl)c1,,6.7 µM (active)
CC(Oc1ccc(Cl)cc1Cl)C(=O)O (stereo not given),inactive,
CS/C(C)=N/OC(=O)N(C)SN(C)C(=O)O/N=C(\C)SC,inactive,
COC(=O)c1ccccc1C(=O)OC,inactive,
Fc1ccc(Oc2ccnc3cc(Cl)cc(Cl)c23)cc1,inactive,
CCNc1nc(Cl)nc(NCC)n1,inactive,
CCOP(=S)(OCC)SCn1c(=O)oc2cc(Cl)ccc21,inactive,
